15-hLO inh: qHTS Assay for Inhibitors of 15-hLO (15-human lipoxygenase). purified 15hLO-1, xylenol orange hydroperoxide absorbance. Polyunsaturated fatty acid lipoxygenase ALOX15 (Homo sapiens), P16050. Potency, µM (series often up to 57.1 µM), for the others: top-dose activity change, negative = inhibition, most hits filed as inhibitors. 74,000 compounds, 1.4% hits. AID 887, 2007; also: potency is read from the fitted curve at half-maximal effect; % is scaled to controls: 0 for no effect and ±100 for the full control effect; nearly all actives have a fitted effect of over 55% in size
Target sequence (P16050 whole entry, looked up): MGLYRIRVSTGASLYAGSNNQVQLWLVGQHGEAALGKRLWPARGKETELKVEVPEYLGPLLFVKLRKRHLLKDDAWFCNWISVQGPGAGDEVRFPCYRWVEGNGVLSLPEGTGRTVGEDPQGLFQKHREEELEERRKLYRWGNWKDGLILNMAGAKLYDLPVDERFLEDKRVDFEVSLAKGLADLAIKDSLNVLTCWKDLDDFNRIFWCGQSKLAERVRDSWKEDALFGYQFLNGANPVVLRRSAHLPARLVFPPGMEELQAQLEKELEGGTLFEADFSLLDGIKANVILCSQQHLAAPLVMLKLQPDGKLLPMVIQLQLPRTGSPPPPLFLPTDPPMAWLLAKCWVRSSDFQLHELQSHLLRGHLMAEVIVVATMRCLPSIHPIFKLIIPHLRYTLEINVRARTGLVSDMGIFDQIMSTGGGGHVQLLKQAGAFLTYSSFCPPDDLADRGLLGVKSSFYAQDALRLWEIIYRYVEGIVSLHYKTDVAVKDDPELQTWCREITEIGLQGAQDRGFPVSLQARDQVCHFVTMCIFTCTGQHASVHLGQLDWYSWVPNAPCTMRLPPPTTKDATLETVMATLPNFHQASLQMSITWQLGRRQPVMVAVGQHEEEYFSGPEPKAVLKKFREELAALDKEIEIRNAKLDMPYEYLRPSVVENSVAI
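40 nM 15hLO-1 + cpd, 15 min RT; start w/ 50 uM AA (final), 6 min RT; stop/detect w/ 200 uM XO + 300 uM Fe(II) in 50 mM H2SO4, 30 min; A573/A405. Buffer 25 mM Hepes pH 7.5, 0.01% Triton X-100. No-enzyme wells as negative control.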
GFP derepression: qHTS Assay for Epigenetic Modulators | Potency, µM (highest dose often 46.1 µM), without a hit: top-dose GFP derepression (activation) | 68,000 compounds, 0.09% hits | mouse C127i GFP locus derepression, cytometry, 30 h; also: % of control where 0% means no effect
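Murine C127i mammary cells carrying a silenced, stably integrated CMV-driven GFP reporter were treated with compound for 30 hours at 37 C. After PBS washes, GFP-positive cells were counted by laser-scanning microplate cytometry.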
Tau filament bind: qHTS Assay for Tau Filament Binding; 71,000 compounds, 2% hits; AID 596, 2007; Potency, µM (top dose mostly 57.1 µM), for the others: at the top dose activity change, negative = inhibition; recombinant tau filaments, thioflavin S fluorescence, 15 h; filaments grown with octadecylsulfate alongside compound; Microtubule-associated protein tau (Homo sapiens), P10636;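 also: potency is read from the fitted curve at half-maximal effect; % is scaled to controls: 0 for no effect and ±100 for the full control effect; actives lower thioflavin S fluorescence by blocking filaments or displacing dye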
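Assay mix: 1 uM His-tagged tau, 30 uM sodium octadecylsulfate, thioflavine S dye in HEPES/NaCl/DTT buffer. Compound is added prior to the inducer. Fluorescence after 15 h at 37 C.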
DNA Pol III inh: qHTS Assay for Inhibitors of DNA Polymerase III Holoenzyme System; reconstituted DNA polymerase III holoenzyme replication, biochemical; 71,000 compounds, 0.25% hits; Potency, µM (highest dose often 57.1 µM), for inactives: at the top dose activity change, negative = inhibition; also: potency is read from the fitted curve at half-maximal effect; % is scaled to controls: 0 for no effect and ±100 for the full control effect
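Reconstituted *E. coli* holoenzyme (0.35 nM Pol III, 1 nM beta, 154 nM SSB, 2 nM primase) was preincubated with compound for 15 min at RT. Synthesis on 1.4 nM ssM13Gori ran 35 min, then was stopped with PicoGreen/EDTA and read as dsDNA fluorescence.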
Ub-GFP proteasome: Ubiquitin-GFP Assay | Ubiquitin-GFP reporter cells, proteasome inhibition, GFP fluorescence; response scale: untreated = 0%, 10 µM MG-132 = 100% | Potency, µM (top dose mostly 45.9 µM), without a hit: at the highest dose activation (GFP accumulation), most hits filed as activators | 67,000 tested, under 10 active; active = well fitted activation curve with a large enough effect, not every such curve was filed as active; inconclusive = small, poorly fitted or top-dose-only effect, or another doubt; inactive = no such curve, though single readings can be large or run the other way; also: potency is read from the fitted curve at half-maximal effect
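Proteasome block read as GFP accumulation: ubiquitin(G76V)-GFP U2OS cells exposed to compound (2.9 nM–46 uM) for 4 hr at 37 C. Normalization used untreated cells as 0% and 10 uM MG-132 as 100%; concentration-response curves fitted.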
HBB splice mod: qHTS Assay for Modulators of Hemoglobin Beta Chain Splicing | HBB splicing reporter cell assay, activation; EGFP reporter with mutant IVS2-654 intron; response scale: normalised to 500 nM splice-correcting PNA | Potency, µM (doses to about 46.1 µM), without a hit: top-dose activation, actives largely listed as activators | 65,000 compounds, 0.06% hits; also: potency is read from the fitted curve at half-maximal effect; 0% is about no effect
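Compounds were applied for 2 days to HeLa EGFP-654 cells, 500/well in Optimem with 2% FCS. The reporter's EGFP is disrupted by mis-splicing of beta-globin intron IVS2-654. Readout: summed well GFP fluorescence from 488 nm laser scanning; reference was 500 nM antisense […] 654 PNA.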
* hit, by the source's call; i = inactive; u = inconclusive; x = no result shown; ! = not confirmed by another sample; [ ] = another dose, or the depositor's remark. Most compounds without a hit are left out; they make up all but 3.2% or so of the library. Unless noted, calls follow the shape of the dose curve; as a rule, active = well fitted curve in the direction sought with a large enough effect; inconclusive = small, poorly fitted or top-dose-only effect, or another doubt; inactive = no such curve, though single readings can be large; an effect the other way counts as inactive or inconclusive.

SMILES	15-hLO inh	GFP derepression	Tau filament bind	DNA Pol III inh	Ub-GFP proteasome	HBB splice mod
CC1(C)CC(=O)C2=C(C1)OC1=C(C(=O)CC(C)(C)C1)C2c1ccc(O)cc1O	3.2µM*	0%	42%[11.4 µM]	10%[11.4 µM]	-18%[9.17 µM]	-5%[0.0738 µM]
CNCCCC12CCC(c3ccccc31)c1ccccc12	u	-2%[20.6 µM]	16µM*!	-5%	8%	0%[20.6 µM]
CN(C)CCNS(=O)(=O)N(C)C	3%[11.4 µM]	2%[9.22 µM]	0%[11.4 µM]	-5%[11.4 µM]	0%[9.17 µM]	4%[9.22 µM]
Cc1nc(NC2CCCCC2)c2nc(-c3ccccc3)n(CCCN3CCOCC3)c2n1	32µM*	x	68%	-1%	7%	-2%
O=C(c1ccc(Cc2nc3ccccc3[nH]2)cc1)N1CCOCC1	-8%	x	x	x	x	x
CCc1ccc(NS(=O)(=O)c2ccc3[nH]cc(C(=O)N4CCCCC4)c(=O)c3c2)cc1	4µM*	0%	-20%	-6%	-6%	-5%
O=C(Nc1ccc2c(c1)nc1n2CCN(C2CCCCC2)C1)c1ccco1	-29%	-3%	25µM*	-8%	-3%	5%
N#CCCn1c(=O)c(-c2ccc(F)cc2)nc2cnc(N3CCNCC3)nc21	3%	0%[9.22 µM]	6%	-12%	-3%	1%
CC(C)c1ccc(Cn2ccc3c4c(N)nc(NC5CC5)nc4ccc32)cc1	7.9µM*	0%	i	-6%	1%	x
Cc1ccc2oc(-c3ccccc3)c(O)c(=O)c2c1	5%[25.6 µM]	0%[9.22 µM]	32µM*	-3%	1%	x
Cc1c(N2C(=O)c3ccc4c5c(ccc(c35)C2=O)CC4)c(=O)n(-c2ccccc2)n1C	25µM*	-3%	16µM*	25µM*	-4%	3%
C1CCCNCC1	4%	x	7%	9%	x	1%
COc1cccc(N2C(=O)CC(Nc3ccc(N4CCOCC4)cc3)C2=O)c1 (stereo unspecified)	13µM*	x	x	x	x	x
COc1ccc2ccccc2c1C1CC(=O)N2CN(C3CCCCC3)CSC2=C1C#N (stereo unspecified)	u	x	13µM*	-10%	0%	0%
c1ccc2c(c1)ccc1cc3c(ccc4ccccc43)cc12	-1%	x	40%	5%	x	0%
C[N+](C)([O-])Cc1cc(-c2ccccc2)ccc1O	13%[11.4 µM]	-2%[9.22 µM]	3%[11.4 µM]	-3%[11.4 µM]	1%[9.17 µM]	4%[9.22 µM]
NC(Cc1c[nH]c2ccccc12)C(=O)O (stereo unspecified)	7.9µM*	x	x	x	x	x
CCN(CCCNC(=O)CC1Oc2ccc(C)cc2NC1=O)Cc1ccccc1 (stereo unspecified)	10µM*	-2%	-21%	0%	-3%	0%
O=C(/C=C/c1ccc2c(c1)OCO2)c1cccs1	-51%[25.6 µM]	x	x	x	x	x
Cc1cc(C)c(-c2cc([C@H](C)O/N=C\[C@@H](C)[C@H](OCc3ccccc3)C(C)C)on2)c(C)c1	1%[11.4 µM]	x	x	x	x	1%[9.22 µM]
Clc1ccc(/C=C\c2nc(Cl)c(-c3ccc(Cl)cc3)c(Cl)n2)cc1	7%[11.4 µM]	-1%[9.22 µM]	-14%[11.4 µM]	-9%[11.4 µM]	-7%[9.17 µM]	2%[9.22 µM]
Cc1ccc(O)c(C(=O)CC(=O)c2cccc(F)c2)c1	-17%[11.4 µM]	-2%	2µM*	1%[11.4 µM]	-2%[9.17 µM]	-1%[0.0738 µM]
CCNc1sc(C(=O)c2cccs2)c(N)c1C#N	x	8%[20.6 µM]	x	x	x	x
COc1ccc2c(c1OC)C(Cc1ccccc1)N1CCc3cc4c(cc3C1C2)OCO4 (stereo unspecified)	131%[25.6 µM]	x	x	x	x	x
C=C(C)COc1ccc(-c2[nH]ncc2Oc2cccc(OC)c2)c(O)c1	-26%	8%	44%	-7%	3%	0%[57.5 µM]
SMILES	15-hLO inh	GFP derepression	Tau filament bind	DNA Pol III inh	Ub-GFP proteasome	HBB splice mod
CC(=O)c1ccc2c(c1)N(CCCN1CCC(CCO)CC1)c1ccccc1S2	8%[25.6 µM]	-2%[20.6 µM]	4µM*	-3%[25.6 µM]	9%[20.5 µM]	0%[20.6 µM]
Cc1ccc2nc(-c3ccc(N)cc3)sc2c1S(=O)(=O)O	-22%	x	-5%	u	x	1%
C/C(=N/O)[C@@H]1C[C@H](CC(=O)O)C1(C)C	-9%[11.4 µM]	-2%[9.22 µM]	10%[11.4 µM]	-3%[11.4 µM]	-1%[9.17 µM]	7%[9.22 µM]
N#CC1=C(N)SC(N)=C(C#N)C1c1cccc(Oc2ccccc2)c1	5µM*	-2%	-4%	-2%	-7%	0%[9.22 µM]
COc1cc(NC(=O)c2ccccc2)c(OC)cc1NC(C)=O	4%	2%	-17%	-4%	5%	-1%
COc1ccc2c(c1)[C@]1(C)CCC[C@](C)(CO)[C@@H]1CC2	x	0%[9.22 µM]	-10%	2%	4%	x
O=C(CSc1n[nH]c(-c2ccco2)n1)Nc1sc2c(c1C(=O)Nc1ccccc1)CCCC2	-17%	6%	i	4%	0%	7%
CCc1ccccc1N1CSC2=C(C#N)C(c3ccccc3F)CC(=O)N2C1 (stereo unspecified)	3.2µM*	-3%	30%	-7%	3%	0%
NC(=O)/N=C(\N)NC(=O)c1ccccc1	-4%[11.4 µM]	0%[9.22 µM]	3%[11.4 µM]	0%[11.4 µM]	9%[9.17 µM]	5%[9.22 µM]
Cc1ccc(S(=O)(=O)Nc2ccccc2C(=O)c2ccc(C)c(C)c2)cc1	3%[11.4 µM]	0%[9.22 µM]	-5%[11.4 µM]	-7%[11.4 µM]	-1%[9.17 µM]	1%[9.22 µM]
COc1cccc(-c2nc(N(C)Cc3ccco3)c3ccccc3n2)c1	10µM*	1%[9.22 µM]	-20%	-3%	4%	0%
N#Cc1nc(-c2ccc(F)cc2)oc1NCc1cccc2c1OCO2	13µM*	0%	261%	-2%	9%	0%
CN(C(=O)c1ccccc1C(=O)O)C1CC(C)(C)NC(C)(C)C1	u	x	-11%	-9%	-7%	1%
CC1=NN(c2ccccc2)C(=O)[C@@H]1N=Nc1ccc(S(N)(=O)=O)cc1	4%[11.4 µM]	-3%[9.22 µM]	4µM*	-11%[11.4 µM]	-5%[9.17 µM]	2%[9.22 µM]
CCN(CC)C(=O)CSc1nc2cc3c(cc2c(=O)n1Cc1ccc2c(c1)OCO2)OCO3	0%	11%	0%	-3%	-2%	-1%[0.369 µM]

High-throughput results deposited in PubChem by National Center for Advancing Translational Sciences (NCATS).
